# Results as given in PubChem BioAssay (Tox21).
# Results filed as inconclusive are left out. Entries that show only a call come without a potency. A structure can be active in one record and inactive in another. Activity calls are given as the source filed them. Calls come from the whole dose curve; as a rule, active = well fitted cell-killing curve with a large enough effect in the repeat runs; inconclusive = weak or mixed curves; inactive = flat fitted curve, though single readings scatter.
# Experiment: qHTS assay to identify small molecule antagonists of the estrogen receptor beta (ER-beta) signaling pathway - cell viability counter screen (AID 1259382); note: nearly all actives have a fitted effect of over 55% in size
# Conditions: ER-beta-UAS-bla HEK293T viability, CellTiter-Glo luminescence, 16 h; series mostly up to 92.4 µM
# Description: U.S. Tox21 Program National Center for Advancing Translational Sciences [NCATS] NIH Chemical Genomics Center [NCGC] U.S. Environmental Protection Agency [EPA] National Institutes of Environmental Health Sciences [NIEHS] National Toxicology Program [NTP] U.S. Food and Drug Administration [FDA] Tox21 Assay Overview: Estrogen receptor (ER), a nuclear hormone receptor, plays an important role in development, metabolic homeostasis and reproduction. Two subtypes of ER, ER-alpha and ER-beta, have similar expression patterns with some uniqueness in both types. Endocrine disrupting chemicals (EDCs) and their interactions with steroid hormone receptors like ER causes disruption of normal endocrine function. To identify the compounds that inhibit ER signaling, an ER-beta-UAS-bla GripTite cell line (Life Technologies, Madison, WI, USA) containing a beta-lactamase reporter gene under the control of an UAS response element was used to screen Tox21 10K compound library. The cytotoxicity of the Tox21 compound library against the ER-beta-bla cell line was tested in parallel by measuring the cell viability using CellTiter-Glo assay in the same wells.
# Tox21 Assay Protocol Summary: ER-beta-UAS-bla HEK293T cells were dispensed at 2,000 cells/4 uL of assay medium containing 2% charcoal stripped FBS per well into black wall/clear-bottom 1536-well plates using a Multidrop Combi (ThermoFisher Scientific, Waltham, MA) dispenser. After the assay plates were incubated at a 37C and 5% CO2 for 6 hr, 23 nL of compounds dissolved in DMSO, positive controls or DMSO only was transferred to the assay plate by a Pintool station (Kalypsys, San Diego, CA), followed by addition of 1 uL (1nM as final concentration) of 17-beta-estradiol (E2) in assay medium using a Flying Reagent Dispenser (FRD, Aurora Discovery, San Diego, CA). The plates were incubated at 37C and 5% CO2 for 16 hr. Then 1 uL of LiveBLAzer B/G FRET substrate was added using a Flying Reagent Dispenser, the plates were incubated at room temperature for 2 hours, and fluorescence intensity was measured by an Envision plate reader (PerkinElmer, Shelton, CT). For cell viability readout that measures cytotoxicity, 4 uL/well of CellTiter-Glo reagent was added into the assay plates using a FRD. After 30 min incubation at room temperature, the luminescence intensity in the plates was measured using a ViewLux (PerkinElmer) plate reader.
# Potency is the fitted concentration of half-maximal effect.
row,SMILES,Potency
1,O=P(O)(O)CCCl,inactive
2,C=CCN(CC=C)C(=O)C(Cl)Cl,inactive
3,CCN(CC)C(=O)/C(Cl)=C(\C)OP(=O)(OC)OC,inactive
4,Cc1ccc(OP(=O)(Oc2ccc(C)cc2)Oc2ccc(C)cc2)cc1,inactive
5,N#CC(Br)Br,inactive
6,CCCCN(CCCC)N=O,inactive
7,c1ccc(NNc2ccccc2)cc1,inactive
8,O=S(=O)(Oc1ccc(Cl)cc1)c1ccc(Cl)cc1,inactive
9,O=C(CCl)c1ccccc1,inactive
10,CC(C)(OOC(C)(C)c1ccccc1)c1ccccc1,inactive
11,Cc1ccc2c(c1N)C(=O)c1ccccc1C2=O,inactive
12,CCOc1cc(Oc2ccc(C(F)(F)F)cc2Cl)ccc1[N+](=O)[O-],inactive
13,CN(C)C(=O)Nc1ccc(Cl)cc1,inactive
14,c1cc(OCC2CO2)ccc1Cc1ccc(OCC2CO2)cc1 (stereo not given),48.8 µM (active) and inactive
15,CCOP(=S)(OCC)O/N=C(\C#N)c1ccccc1,inactive
16,C=CCc1ccc(OC)cc1,inactive
17,Oc1ccc(-c2ccccc2)cc1,inactive
18,C=C(C)C(=O)OCC1CO1 (stereo not given),inactive
19,CCCCC(CC)COC(=O)c1ccc(C(=O)OCC(CC)CCCC)c(C(=O)OCC(CC)CCCC)c1 (stereo not given),inactive
20,CC(C)NC(C)C,inactive

row,SMILES,Potency
1,COC(=O)c1sccc1S(=O)(=O)NC(=O)Nc1nc(C)nc(OC)n1,inactive
2,Cc1cc(Cl)ccc1OCCCC(=O)O,inactive
3,CCC(C)(C)c1ccc(O)cc1,inactive
4,COP(=S)(OC)Oc1ccc([N+](=O)[O-])cc1,inactive
5,NC(=S)Nc1ccccc1,27.8 µM (active) and inactive
6,O=[N+]([O-])c1c(Cl)c(Cl)c(Cl)c(Cl)c1Cl,inactive
7,C=C(C)[C@H]1Cc2c(ccc3c2O[C@@H]2COc4cc(OC)c(OC)cc4[C@@H]2C3=O)O1,inactive
8,NNC(N)=S,12.7 µM (active)
9,CC(C)(C)c1ccccc1O,inactive
10,Nc1ccc(-c2ccccc2)cc1,inactive
11,CC(C)=CC1C(C(=O)OCc2coc(Cc3ccccc3)c2)C1(C)C (stereo not given),inactive
12,c1ccc(-c2cccc(-c3ccccc3)c2)cc1,inactive
13,Cc1ccc(N)c(N)c1,inactive
14,COP(=S)(OC)Oc1cc(Cl)c(Cl)cc1Cl,inactive
15,CCc1cccc(CC)c1N(COC)C(=O)CCl,inactive
16,CCCCC(CC)COC(=O)Cl (stereo not given),inactive
17,C1=Cc2cccc3cccc1c23,inactive
18,O=[N+]([O-])c1ccc(O)c([N+](=O)[O-])c1,inactive
19,S=C1NCCN1,inactive
20,Brc1ccc(Oc2cc(Br)c(Br)cc2Br)c(Br)c1,inactive
